# Out of some 340,000 compounds screened, about 8,500 (2.5%) were called active. This excerpt belongs to a sample that is enriched for actives. A number with no mark means an inactive call.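 Rule for the calls: active = melting temperature shift of at least 10% of the positive control shift, at one fixed dose; inactive = the rest.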
# Tested on: Glutamate receptor ionotropic, NMDA 3A (GRIN3A) ligand-binding domain
# Test: NR3A LBD thermal stabilization by compounds – biophysical, differential scanning fluorimetry, uHTS, primary screen (AID 1259313)
# Settings: at 25 µM, stronger effect = higher value, 0% = protein alone, 100% = glycine-bound protein
row,Compound,Tm shift relative to glycine control
1,Cc1cc(C)c(C(=O)CSc2nc(C)cc(=O)[nH]2)c(C)c1,-3.2%
2,COc1ccc(C2=Nn3c(nnc3-c3ccccc3OC)SC2)cc1OC1CCCC1,-1.54%
3,Cc1c(CC(=O)N2CCN(C(=O)C3COc4ccccc4O3)CC2)c(=O)oc2c(O)c(O)ccc12 (stereo unspecified),1.85%
4,N#C/C(=C\N1CCOCC1)S(=O)(=O)c1ccc(Cl)cc1,-0.42%
5,CSc1ccc(Cl)c(C(=O)OCC(=O)N2CC(C)OC(C)C2)c1 (stereo unspecified),1.12%
6,CC1(C)CC(CNCCC(c2ccc(F)cc2)c2ccco2)CCO1 (stereo unspecified),0.16%
7,COc1ccc(NS(=O)(=O)c2ccc3oc(SCC(N)=O)nc3c2)cc1,-0.47%
8,CCOc1ccc(NC(=O)CCS(=O)(=O)c2ccc3c(c2)CCCN3C(=O)CC)cc1,-2.2%
9,CCC12CN3CC(CC)(CN(C1)C31C(=O)N(C)c3ccc(C)cc31)C2=O (stereo unspecified),0%
10,COc1ccc(F)c(-c2nc(CN3CCC(c4ccccc4)CC3)c(C)o2)c1,-0.88%
11,CCOC(=O)C1(Cc2cccc(OC)c2)CCCN(S(=O)(=O)c2cccnc2)C1 (stereo unspecified),0.32%
12,Cc1nc(/N=C(\N)NC(=O)NC2CCCCC2)nc2ccccc12,-0.41%
13,CCCOn1c(-n2nc(C)cc2C)nc2ccccc2c1=O,1.18%
14,O=C(C[n+]1ccc2c(c1)nnn2-c1ccccc1)c1ccc(Cl)cc1,-2.3%
15,CC(C)S(=O)(=O)c1csc(NC(=O)Nc2ccc(Cl)cc2)c1Cl,24.3% (active)
16,O=C1CC(c2cccc(Cl)c2)CC(O)=C1C=Nc1ccccc1 (stereo unspecified),-0.75%
17,CCCC1=Nc2cc(C(=O)NCc3ccco3)ccc2Sc2ccccc21,-20.6%
18,COCC(C)NC(=O)c1ccc(-n2nc(C(F)(F)F)cc2-c2cccs2)cc1 (stereo unspecified),-0.17%
19,Cc1ccc(Nc2nc(CSc3nnnn3-c3ccccc3)cc(=O)[nH]2)cc1,10.7% (active)
20,COC(=O)C1=C(C)N(C)C(C)=C(C(=O)OC)C1c1cccc(Br)c1,10.9% (active)
21,CCOC(=O)CNC(=O)CSc1nnc(COc2ccc(Cl)cc2)n1CC,-0.34%
22,COc1ccc([C@H]2CC(=O)C=C(/C=C/c3ccccc3)C2)cc1,-0.08%
23,O=C(O)CSc1ccc(S(=O)(=O)N2CCCC2)cn1,0.42%

row,Compound,Tm shift relative to glycine control
1,O=C(NCCNc1ccc([N+](=O)[O-])cc1)c1cccc2c(Br)cccc12,23.8% (active)
2,Cc1scc(C(=O)NNC(=S)NCC(C)C)c1C,-0.09%
3,CCCCC(=O)N(c1ccc(OC)cc1)C1C=CS(=O)(=O)C1 (stereo unspecified),-8.09%
4,COc1ccc(CCNC(=O)NS(=O)(=O)c2ccc(C)cc2)cc1OC,-2.28%
5,COc1ccc(-c2nn(-c3ccccc3)cc2C(=O)Nc2nccs2)cc1OC,-1.92%
6,COc1ccc(Br)cc1C(=O)NC(=S)Nc1cc(-c2nc3ccccc3[nH]2)ccc1C,25.9% (active)
7,COCCOC(=O)C1=C(C)N=c2s/c(=C\c3cccs3)c(=O)n2C1c1cccs1 (stereo unspecified),-1.71%
8,COc1ccc(C)cc1-n1nnnc1SCc1nc2ccccc2c(=O)[nH]1,0.31%
9,CCOC(=O)CN(C)S(=O)(=O)c1ccc(-c2cc(C(=O)OC)sc2C(F)(F)F)cc1,-0.21%
10,CCOC(=O)N1CCN(S(=O)(=O)c2ccc(C(=O)Nc3ccc(F)cc3F)cc2)CC1,-2.71%
11,COc1ccc(/C=C2/C(=O)OCc3cc(OC)c(OC)cc32)c(OC)c1,24.2% (active)
12,Cc1ccn2cc(-c3nonc3C)cc2c1,-33.8%
13,CN(C)CCCn1c(=O)n(Cc2ccccc2)c(=O)c2c3c(sc21)CCCCC3,-3.1%
14,CCc1cc(C(=O)c2ccc(OC)cc2)c(NC(=O)CN2CCN(C)CC2)s1,-0.69%
15,O=C(Nc1ccc(N2CCOCC2)cc1)c1cccc(S(=O)(=O)N2CCOCC2)c1,1.57%
16,C/C(CC(O)(/C=N/O)c1ccccc1)=N\O (stereo unspecified),1.21%
17,NC(=O)c1ccsc1NC(=O)COC(=O)COc1ccc(C=O)cc1,-1%
18,Cc1cccc(N=C2NC(=O)CS2)c1C,5.95%
19,O=C(N/N=C/c1ccccn1)c1cccc(NC(=O)c2ccc(Cl)cc2)c1,21.2% (active)
20,NS(=O)(=O)c1ccc(CCNC(=O)CN2C(=O)c3ccccc3S2(=O)=O)cc1,3.53%
21,COC(=O)[C@]1(Cc2ccccc2)N[C@H](CN(C)S(=O)(=O)c2ccc(F)cc2)[C@@H]2C(=O)N(Cc3ccccc3)C(=O)[C@@H]21,0.82%
22,CC(=O)Nc1cccc(Nc2nc(-c3cccs3)nc3ccccc23)c1,1.63%
23,CCN(CC(=O)Nc1cc(Cl)ccc1C)C(=O)CN1C(=O)NC2(CCCC2)C1=O,0.97%

row,Compound,Tm shift relative to glycine control
1,Brc1ccccc1CN1CCC(Cc2ccccc2)CC1,0.68%
2,CCNS(=O)(=O)c1ccc(NC(=O)Nc2cccc(OC)c2)cc1,29.6% (active)
3,CCOc1ccc(CCNC(=O)COC(=O)C2CCN(c3ccc(C(F)(F)F)cn3)CC2)cc1OCC,-4.5%
4,CC(=O)C1=C(C)NC(C)=C(C(C)=O)C1c1cn(-c2ccccc2)nc1-c1cccs1,-4.58%
5,Cc1cc([N+](=O)[O-])ccc1NS(=O)(=O)c1ccccc1,-13.4%
6,CCCN1C(=O)C(NS(=O)(=O)c2ccc(N)cc2)(C(F)(F)F)C(C(=O)OC)=C1C (stereo unspecified),13.6% (active)
7,O=C(COC(=O)c1cc(=O)[nH]c2ccccc12)Nc1nc(-c2cccc(Br)c2)cs1,10.6% (active)
8,Cc1ccc(CC(=O)Nc2ccc(OC(F)F)c(Cl)c2)cc1C,3.08%
9,O=C(Nc1ccnn1C1CCN(Cc2cccc(OCCO)c2)CC1)C1CCCC1,0.6%
10,Cc1cc2c(cc1C)NC1(C[C@H]3CCC(=O)N4CC[C@@H](C1)[C@@H]34)C(=NC(C)(C)CC(C)(C)C)N2 (stereo partly specified),-6.03%
11,CCN(C(=O)COC(=O)CCOc1cccc(C)c1)c1c(N)n(Cc2ccccc2)c(=O)[nH]c1=O,0.18%
12,Oc1ccc(/C=N/Nc2ccc(C(F)(F)F)cn2)cc1O,21.1% (active)
13,CC1CN(C(=O)COC(=O)c2cccc(NS(=O)(=O)c3ccccc3)c2)CC(C)O1 (stereo unspecified),2.04%
14,O=C(O)C(c1ccccc1)N1C(=O)/C(=C\c2ccc(-c3cccc(Cl)c3)o2)SC1=S (stereo unspecified),27.7% (active)
15,CCOC(=O)CNc1nc(Cl)nc(Nc2ccc(OC)cc2OC)n1,13.1% (active)
16,CC1=NN(C(N)=S)C(=O)C1N=Nc1cc(Cl)ccc1Cl (stereo unspecified),8.72%
17,CN(c1ccccc1)S(=O)(=O)c1ccc(C(=O)NCCc2ccccc2)cc1,-0.95%
18,CCC(=O)Nc1cc(C(F)(F)F)ccc1N1CCCC1,1.55%
19,CCOC(=O)C(C)Sc1nc2ccccc2c(=O)n1CC1CCCCC1 (stereo unspecified),15.7% (active)
20,COc1cccc(CNS(=O)(=O)c2csc(C(N)=O)c2)c1,2.62%
21,O=C(NCc1ccccc1)[C@H]1C[C@@H]1[C@H](NP(=O)(c1ccccc1)c1ccccc1)c1ccccc1,-1.54%
22,CC(C(=O)Nc1ccccc1-c1ccccc1)N1CCOCC1 (stereo unspecified),-18.3%
23,Cc1ccc(N2CCN(S(=O)(=O)N(C)C)CC2)cc1Cl,1.66%

row,Compound,Tm shift relative to glycine control
1,C=CCN1C(=O)C(O)(CC(=O)c2ccccn2)c2ccccc21 (stereo unspecified),-0.48%
2,O=C(Nc1ccc2c(c1)OCO2)c1sc2cc(Cl)ccc2c1Cl,2.38%
3,O=C(Nc1ccc2c(c1)CCC2)c1cccc(S(=O)(=O)Nc2ccccc2Cl)c1,14.9% (active)
4,COc1ccc(C(=O)NNS(=O)(=O)c2ccc(C)cc2)cc1,9.89%
5,O=C(NCCCN1CCOCC1)C1CCCN(S(=O)(=O)N2CCCCC2)C1 (stereo unspecified),-1.39%
6,O=C(Nc1nc2ccc([N+](=O)[O-])cc2s1)c1ccc(S(=O)(=O)N2CCCc3ccccc32)cc1,18.8% (active)
7,COC(=O)c1ccc(NC(=O)c2ccco2)cc1,21.7% (active)
8,CN(CCc1ccccn1)C1CCCN(S(=O)(=O)c2ccccc2Cl)C1 (stereo unspecified),-1.11%
9,O=[N+]([O-])c1cc(Br)c(O)c(/C=N/Nc2nc3ccccc3s2)c1,24.4% (active)
10,O=C(Nc1ccnn1C1CCN(C/C=C/c2ccc(F)cc2)CC1)C1CCCC1,-2.33%
11,CC(C)Cn1c(N)c(C(=O)NCc2cccs2)c2nc3ccccc3nc21,19.1% (active)
12,COc1ccc(NS(=O)(=O)c2ccc(NC(=O)c3ccc(N(C)S(C)(=O)=O)cc3)cc2)cc1,-0.38%
13,O=C(COC(=O)C1CC2CCCC(C1)C2=O)NC(=O)c1ccccc1 (stereo unspecified),-1.22%
14,O=S(=O)(NCc1ccc(Cl)cc1Cl)c1cccs1,1.65%
15,Cc1ccccc1-n1nnc2c(=O)oc3ccccc3c21,1.45%
16,COc1ccccc1NC(=O)Nc1nnc(Cc2ccc(F)cc2)s1,-6.85%
17,Cc1csc(=O)n1CCC(=O)OCC(=O)NNC(=O)c1ccc(Br)cc1,-0.85%
18,C=C1c2cccc(OC)c2O[C@H](C(=O)OCC)[C@@H]1CCCCCC,19.5% (active)
19,Cc1ccc(NC(=O)c2sc3nc(N)c(C#N)cc3c2N)cc1,10.3% (active)
20,CC(C(=O)Nc1ccc(S(=O)(=O)N2CCCC2)cc1)N(C)Cc1ccc(F)cc1 (stereo unspecified),-1.56%
21,O=C(Nc1nnc(SCc2c(Cl)cccc2Cl)s1)C1CCCO1 (stereo unspecified),1.89%
22,Cc1ccc(S(=O)(=O)NCC(=O)N(CC(=O)NCC2CCCO2)c2cccc(F)c2)cc1 (stereo unspecified),-1.71%

# Source: PubChem BioAssay AID1259313 (Sanford-Burnham Center for Chemical Genomics, 2017)
